# Results published in PubChem BioAssay (NCI).
# This is part of a sample that, as a whole, favours compounds with a hit. Of some 83,000 tested, about 20% had one in any assay.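 A percent growth of 40 corresponds to 60% growth inhibition; 0 means no net growth; -100 means all cells died. Active threshold: below 10.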 Values without a mark were called inactive. Activity calls are given as the source filed them.
# Experiments:
# Assay in all cases: NCI-60 one-dose screen, 48 h (100 = growth as untreated, 0 = no growth, -100 = all killed)
# Conditions in all cases: 10 µM unless noted
# [1] = system: SK-MEL-2 melanoma
# [2] = system: EKVX NSCLC
# [3] = system: SN12C renal
# [4] = system: UO-31 renal
# [5] = system: TK-10 renal
# [6] = system: ACHN renal
# [7] = system: CAKI-1 renal
# [8] = system: A498 renal
# [9] = system: MOLT-4 leukemia
Compound,growth [1],growth [2],growth [3],growth [4],growth [5],growth [6],growth [7],growth [8],growth [9]
Cn1cc(-c2csc(-c3ccccc3)n2)c2cccnc21,-48.2% [100 µM] (active),4.11% [100 µM] (active),-58.2% [100 µM] (active),-28.7% [100 µM] (active),-45.7% [100 µM] (active),0.882% [100 µM] (active),-32.4% [100 µM] (active),-82.4% [100 µM] (active),-8.37% [100 µM] (active)
CC/C=C1/C(=O)C=C[C@@H]1C/C=C\CCCC(=O)O,87%,101%,79.9%,103%,105%,85.5%,84.9%,104%,9.64% (active)
C[C@H](NC(=O)[C@@H]1CSSC[C@@H](NC(=O)c2nc3ccccc3cc2O)C(=O)NCC(=O)N1C)c1ccccc1,62.2%,42%,-17.7% (active),63.8%,59.9%,44.7%,83.2%,112%,-8.45% (active)
CCSC1=NC2C(N(CC)C(=O)N2CC)N1/N=C/C=C/c1ccccc1[N+](=O)[O-] (stereo not drawn),50.3%,46.5%,19.8%,34.6%,70.6%,25.1%,19.5%,-5.18% (active),15.1%
NS(=O)(=O)c1cnccc1Sc1ccncc1S(N)(=O)=O,119%,96.9%,100%,80%,99.6%,106%,98.2%,104%,86.3%
CC/C=C/C/C=C/C/C=C/C/C=C/C/C=C/C/C=C/CCC(=O)Nc1ccn([C@@H]2O[C@H](CO)[C@@H](O)C2(F)F)c(=O)n1,83.1%,70%,-2.1% (active),3.26% (active),67.9%,6.15% (active),12.4%,16.6%,1.85% (active)
C=C1C(=O)O[C@H]2[C@H]1CC/C(COC(=O)C(=O)c1c[nH]c3ccccc13)=C\CC[C@@]1(C)O[C@@H]21,-57.5% (active),48.2%,-46.7% (active),-93.3% (active),-32.3% (active),-36% (active),-33.8% (active),-17.9% (active),-24.6% (active)
Cc1ccc2[nH]c(=O)c3c(c2c1)OC(N)=C(C#N)C31c2cc(Br)ccc2-c2ccc(Br)cc21,77.1%,60.3%,82.7%,58.3%,84.2%,62.3%,49.1%,79.7%,62.3%
COc1cc(N=Nc2cc(Cc3ccc(N(C)C)cc3)c(N)cc2N(C)C)c2ncccc2c1,29.4%,8.8% (active),31.2%,-12.6% (active),32.3%,-58.5% (active),13.5%,-8.31% (active),-13.2% (active)
CC/C=C\C[C@H](O)C/C=C1/C(=O)C=C[C@@H]1C/C=C\CCCCO,62.5%,69.3%,-15.9% (active),-74.2% (active),5.32% (active),-69.3% (active),0.105% (active),100%,8.39% (active)
Clc1ccc(-c2c3ccc(=[N+]4CCCCC4)cc-3oc3cc(N4CCCCC4)ccc23)cc1,-77.4% (active),-66.7% (active),-79.1% (active),-83.9% (active),-94.8% (active),-94.4% (active),-75.2% (active),-97.5% (active),-32.1% (active)
COc1ccc(-c2csc(C3=C(O)CN(C(C)C)C3=N)n2)cc1OC,133%,94.3%,97.4%,3.91% (active),94.4%,103%,82.1%,89.6%,87.2%
O=C(/C=C/c1c(Cl)nc2sccn12)c1ccc(F)c(F)c1,74.7%,74%,76.5%,64%,91.6%,81.1%,81.2%,73.6%,66.7%
CCN(CC)c1nc(SCC(=O)Nc2nc3ccc(C)cc3s2)nc(-c2ccccc2)c1C#N,92%,81%,94%,68.8%,94.6%,94.8%,75.4%,81%,79.7%
CSc1n(Cc2ccc3ccccc3c2)c(C)c[n+]1Cc1ccc2ccccc2c1,-25.7% (active),24.9%,-2.22% (active),72.4%,-9.72% (active),48%,-22.8% (active),-32.3% (active),2.39% (active)
Cc1cccc(-c2nc(N(C)c3ccc4ncsc4c3)c3ccccc3n2)n1,85.1%,85%,93.6%,77.7%,105%,94.6%,77.5%,78.8%,76.4%
COc1ccc2[nH]c(O)c(/C=c3/cc4c(c(-c5ccc(F)c(OC)c5)n3)=Nc3ccccc3-4)c2c1,96.3%,89.5%,88.6%,74.7%,87.2%,52.2%,88.3%,69.6%,1.77% (active)
C=CCn1c(C)nc2cc(Nc3nc(Cl)nc4ccccc34)ccc21,99.5%,93.7%,97.3%,93.8%,114%,103%,87.2%,55.4%,78.7%
C[C@H]1[C@H]2[C@H]3CC[C@@H]4[C@@]5(C)C/C(=C/c6cccnc6)C(=O)C(C)(C)[C@@H]5CC[C@@]4(C)[C@]3(C)CC[C@]23CO[C@]1(C)[C@@H](C(=O)/C=C\c1cccnc1)C3,-25.5% (active),-1.58% (active),-17.7% (active),-97.3% (active),-14.5% (active),-22.2% (active),9.32% (active),-59.1% (active),16.7%

Compound,growth [1],growth [2],growth [3],growth [4],growth [5],growth [6],growth [7],growth [8],growth [9]
Cc1ccc(CCC(=O)Nc2ncc(Cc3cc(Cl)ccc3Cl)s2)o1,65%,41%,23.4%,32%,57%,28.8%,26.2%,6.53% (active),14%
N#Cc1nc2c(S(=O)(=O)c3ccc(Cl)cc3)c(N)n(Nc3cccc(Cl)c3)c2nc1C#N,121%,33.3%,56.8%,63%,36.3%,67.7%,88.5%,49.2%,49.5%
COc1cccc(/C=C/C(=O)c2c(C)nc3ccccc3c2/C=C/c2ccc(C)cc2)c1OC,77.2%,80.8%,52.1%,54.3%,118%,52.9%,57%,73.8%,11.3%
N=c1sc(Cc2ccc(Cl)cc2)cn1CC(=O)c1ccc(F)cc1,97.1%,70.5%,87.5%,57.6%,66.9%,47.2%,44.6%,91.1%,71.3%
CC1=CN2C(=O)C3C4=C(CCCC4)SC3N=C2CN1c1c(C)cccc1C (stereo not drawn),116%,81%,99.6%,90.7%,100%,96.2%,81.1%,92%,77%
O=c1[nH][n+](-c2ccc(Cl)cc2)no1,75.4%,60.6%,73.5%,27%,70.8%,40.7%,18.5%,82.6%,44.4%
O=C(COc1ccc(/C=C2\Oc3ccccc3C2=O)cc1)Nc1nc2ccccc2s1,106%,42.8%,64.4%,-77.2% (active),134%,72.7%,-83% (active),115%,-48.8% (active)
Cc1c2c(c(C)c3c1oc1cc(O)ccc13)C(=O)N(CCN1CCCCC1)C2=O,105%,101%,85.9%,74.9%,96.7%,84.3%,76.3%,106%,80.4%
Cc1cc(=O)oc2c1ccc1oc(C#N)c(C)c12,115%,93.7%,101%,94.7%,89.2%,103%,106%,75.1%,102%
COc1cc(/C=C/C(=O)c2c(C)nc3ccccc3c2C)ccc1OCCCN1CCN(C(=O)c2ccco2)CC1,59.3%,81.7%,92.5%,66.7%,110%,80.6%,74.8%,59.4%,60.6%
CCCCCCCC/C=C\CCCCCCCCOc1ccccc1CC(=O)NCC[N+](C)(C)C,96.4%,83.4%,67.5%,79.6%,9.37% (active),68.2%,50.7%,100%,77.3%
CC/C=C\C/C=C\C[C@H](O)C/C=C1/C(=O)C=C[C@@H]1C/C=C\CCCC(=O)O,23.2%,95.3%,16.9%,57%,79%,60.2%,37.8%,96.6%,7.61% (active)
Cc1cc(Cl)ccc1Nc1nc(C(F)(F)F)ccc1C(=O)N/N=C/c1ccc(N(C)C)cc1,-6.44% (active),26.3%,57.7%,22.7%,25.8%,24.6%,22.6%,34.7%,12.8%
COc1ccc(-c2csc(C3=C(O)CN(CCCN4CCCC4=O)C3=N)n2)cc1OC,99.2%,97.5%,105%,83.8%,127%,103%,103%,100%,81%
O=[N+]([O-])c1ccc(-c2cc(-c3ccc(Nc4nc(Nc5ccc(Cl)cc5)nc(Nc5ccc(Cl)cc5)n4)cc3)no2)cc1,72.4%,92.9%,97.6%,78.8%,105%,94.5%,115%,88.2%,-19.7% (active)
Cc1ccc(-n2c(-c3ccccc3)c(-c3ccccc3)c3c(SCC(=O)n4[nH]c(N)cc4=O)ncnc32)cc1,108%,87.2%,99.2%,71.9%,104%,91.2%,88.4%,114%,87.3%
COc1ccc(-c2nc(SCCC(C)C)nc(N/N=C\c3ccccc3O)c2C#N)cc1,103%,101%,81.2%,86.7%,101%,73.5%,73.9%,95.8%,90.2%
O=C(NC(CSSCC(NC(=O)c1ccccc1)C(=O)O)C(=O)O)c1ccccc1 (stereo not drawn),97.3%,103%,102%,91.8%,101%,102%,91.6%,86.1%,-1.1% (active)
